# Data: the supplement of paper PMC6555819
# Key:
# Assay in all cases: PBM binding z-score (relative to random genomic background probes); higher = stronger binding; sequences stand for … in GC…GCGATTGACAGCGTAGAATGAAGG
# [1] = test system: RARb homodimer (NR concentration 270 nM)
# Procedure, shortened: (§1)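 The probes on custom Agilent 4×180K protein-binding microarrays were double-stranded, with 34-nt variable regions bearing direct-repeat seeds, single-nucleotide variants, half-site ablations and random human genomic background sequences. Incubation lasted 1 h with ligand-free nuclear receptor dimers in PBS pH 7.4, 2% milk, 0.02% Triton X-100, 1 mM DTT, 0.2 mg/mL BSA and 0.4 mg/ml salmon testes DNA. Antibodies against each partner (one per run) detected bound dimers, and fluorescence scans were regression-normalized. Binding z-scores take the random background probes as reference.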
# [2] = test system: RARg:RXRa (NR concentration 270 nM, RXRa partner concentration 90 nM)
# Procedure, shortened: as §1
# [3] = test system: RARg homodimer (NR concentration 270 nM)
# Procedure, shortened: as §1
# [4] = test system: RXRa DBDmut IVT, anti-RXR (DBD mutation: RXRa K156A/R161A, NR concentration 90 nM)
# Procedure, shortened: as §1
# [5] = test system: RXRa homodimer (NR concentration 180 nM)
# Procedure, shortened: as §1
# [6] = test system: THRa:RXRa (NR concentration 90 nM, RXRa partner concentration 90 nM)
# Procedure, shortened: as §1
# [7] = test system: THRa homodimer (NR concentration 90 nM)
# Procedure, shortened: as §1
# [8] = test system: VDR homodimer (NR concentration 270 nM)
# Procedure, shortened: as §1
Sequence,PBM binding z-score [1],PBM binding z-score [2],PBM binding z-score [3],PBM binding z-score [4],PBM binding z-score [5],PBM binding z-score [6],PBM binding z-score [7],PBM binding z-score [8]
TCTTATAGATCAAAGGTTAAGAAAGCCGAAGCCT,1.4,2.16,1.15,1.21,3.93,1.51,-0.709,0.214
GCTAGTCGGTCAGTAAAAGGTCACACACCGGTCG,5.59,6.16,6.16,0.548,5.55,3.62,1.73,1.85
ATCTCTAAGTAACAAGTTCAGTGAAAGAGAGGAC,1.84,0.884,1.24,1.06,0.744,0.981,0.691,2.61
ATCGCTAGGTAAAAGTTCAGTGAATCCCGAGGAT,2,1.37,1.46,0.265,1.64,0.795,-0.348,1.16
CCGACTGGGGCAGAAAGGTTTCCATACCATCCGG,0.129,-0.218,0.0471,-0.768,-0.284,-1.38,-0.951,-0.664
GCTATTAGTTGACAGGGCAACCGAATGATTCTCG,0.837,0.251,0.693,0.605,0.324,-0.129,-0.0185,-0.0905
CAAGCTAGGTCACCGGAAGGTCAAAGTCCGCATG,5.19,8.48,7.81,1.93,6.91,4.5,2.79,3.87
CCGGGTAGGTTATGGGGCATTCAGGCAACGGTGA,1.1,0.906,0.708,-1.46,0.781,0.806,0.313,0.138
TTACCAAGGGGAGCTGAGGTCGTTGATCCAACTC,0.704,0.0282,-0.439,0.656,0.726,3.71,1.49,1.86
CCTAGCAGGCCAGGGTCTCTCAAGCATTTCGCTT,-0.597,-0.659,-0.606,-0.912,-0.675,-0.53,-0.611,-0.871
CATACTAGGTCAAGGTCAAAGTCGGTTTGTGCCA,5.08,6.18,6.66,3.15,5.93,4.24,3.85,4.88
CCTACTGGGCCACGACAGGTCATTGATTCAGTGA,2.31,1.95,1.52,-0.438,1.56,2.74,0.324,0.706
GCTTGTAGATCAAGGGTAAGAAAGACTAAGCTAA,-0.585,-0.317,-0.393,-0.509,-0.00933,-0.138,-0.974,-0.486
TCTAGTTGATCACGGAGGTCACACACGACGGGTA,3.89,4.17,3.92,0.917,4.56,3.52,2.48,2.18
GCTAGCAGGCCATCTGGGTCACTCAATGACGGGC,1.99,1.2,1.84,-0.462,0.806,1.62,0.249,0.262
GCAGACAGGTGAAACGCAAGTAACTCAGGGTGGC,-0.222,0.227,0.311,-0.514,0.606,0.23,-0.701,-0.62
TCATATAGGTAAATGGTAGGTGAAAGTCCGATCT,0.917,0.69,0.384,1.84,0.945,0.858,0.785,1.1
CCTACTGGGCCAAGGCCATTGATCAGTCAAAGCA,0.497,-0.179,-0.0334,-1.15,-0.715,0.101,-0.288,-0.406
AATACAGGGTCACTAGGCCAGAATAGGTACGAAT,3.3,5.17,4.76,2.85,5.58,3.41,1.4,2.52
CCAGACAGGTGAAAGGTACCTCAGTCTGGTACGC,0.251,0.666,0.394,-0.333,1.32,0.325,-0.329,-0.438
CAAACTTGGTCACCGGAAGGTCAAAGTCCGCATG,4.11,5.35,4.2,0.79,4.16,3.05,1.24,2.2
AGTCAAAGTTCACCAGGTAACGTAAGATTCAGCT,4.3,6.02,6.53,4.1,5.25,2.88,0.769,4.32
TCTTGTAGATCAAGCCGGTTAAGAAAGCCTGAGT,0.000492,-0.162,-0.393,0.918,0.161,-0.0654,-0.203,0.0355
AGTCAAAGTTCATCTAGGTAACGCAAGATATGCT,3.95,5.4,6.01,4.76,4.57,3.08,0.274,5.06
GCGACTGGGGCATCAGCAGTTTACCATAACTTAA,0.541,0.124,0.341,0.507,0.0851,0.0532,-0.343,0.258
TCTTGTAGGTCAAGCAGGTTAAGAAAGCCTGAGT,3.48,4.8,5.5,1.7,4.02,3.08,0.641,1.49
TCTCGGAGGACACGTAAGGTCAGAGCTCGACATC,4.02,3.53,3.84,1.11,2.47,4.72,4.18,1.25
CAAACTAGGTCACCGGAAGGTCAATGTCCGCATG,5.62,8.18,7.34,2.27,5.58,4.36,2.94,3.01
